Experimental data taken from PubChem BioAssay (NCI).
Compounds without any hit were thinned out: in the full panel of roughly 83,000, 20% have a hit.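 48-hour exposure, single concentration, 96-well plates; percent growth endpoint where 0 means no net growth. Active: below 10.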 The source made the active and inactive calls.

Each compound was assayed on HL-60(TB) leukemia (assay: NCI-60 one-dose screen, 48 h (100 = growth as untreated, 0 = no growth, -100 = all killed)). Conditions: 10 µM unless noted.

SMILES | growth
CN1CCN(c2nc(-c3ccncc3)nc3sc4c(c23)CCCCCC4)CC1 | 88.3% (inactive)
O=c1cc(Cl)nc2ccccn12 | 92.9% (inactive)
COc1ccc(Cl)cc1NC(=O)c1cc2c(n1C)-c1nc(NC(=O)C(C)C)sc1CC2 | 74.7% (inactive)
CC[C@]1(O)C[C@@H]2CN(CCc3c([nH]c4ccccc34)[C@@](C(=O)OC)(c3cc4c(cc3OC)N(C)[C@H]3[C@@](O)(C(=O)OC)[C@H](OC(=O)CCCBr)[C@]5(CC)C=CCN6CC[C@]43[C@@H]65)C2)C1 | -21.2% (active)
O=C1NC(=O)C(c2ccc(Cl)cc2Cl)N1 (centres undefined) | 107% (inactive)
Cc1cnc(C(=O)Nc2nc3ccc(S(=O)(=O)Nc4ccc(C5(C(F)(F)F)CC5)cc4)cc3[nH]2)cn1 | -25.1% (active)
NNC(=O)c1nc2ccccc2[nH]1 | 101% (inactive)
CCCCCCn1c(-c2ccc(C(=O)O/N=C(\N)c3ccc(OC)cc3)cc2)nc(-c2ccccc2)c1-c1ccccc1 | -58% (active)
O=C1CCCc2nc3sc4c(=O)n(-c5ccccc5Cl)nnc4c3cc21 | 109% (inactive)
COc1cc(OC)c(/C=C/S(=O)(=O)Cc2ccc(OC)c(NCC(=O)O)c2)c(OC)c1 | -32% (active)
COc1ccc(CN2C(=O)/C(=C\c3cc(OC)c(OC)c(OC)c3)c3cc(OC)ccc32)cc1 | -27.2% (active)
COc1ccc(C(=O)COc2cccc(/C=C3\CSc4ccc(Cl)cc4C3=O)c2)cc1 | 81.8% (inactive)
O=C(Nn1c2c(sc1=NC1CC1)C(=O)c1ccccc1C2=O)c1cc2ccc1CCc1ccc(cc1)CC2 | 2.39% (active)
O=C(O)c1c[nH]c2ccccc2c1=O | 91.2% (inactive)
C/C=C(/C)C(=O)OC1C=C(CO)C(=O)C(OC(=O)C(C)(O)C(C)Cl)C1C(C)C (centres undefined) | -25.3% (active)
Cc1c(C)c2c(c(C)c1NC(=O)/C=C\C(=O)O)CCC(C)(CCCC(C)CCCC(C)CCCC(C)C)O2 (centres undefined) | 37.3% (inactive)
COc1ccc(-c2nc3sccn3c2/C=C/C(=O)c2cc(OC)c(OC)c(OC)c2)cc1 | 56.5% (inactive)
COc1ccc(-c2nnc(N3CCN(C(=O)CN4CCN(c5ccc(Cl)cc5)CC4)CC3)nc2-c2ccc(OC)cc2)cc1 | -37.4% (active)
CC(=O)O[C@H]1CC[C@@]2(C)C(=CC[C@@H]3[C@@H]2CC[C@]2(C)C(c4cccnc4)=CC[C@@H]32)C1 | 4.36% (active)
Oc1ccc(C(c2ccc(O)cc2)c2ccc(Br)cn2)cc1 | 106% (inactive)

SMILES | growth
C=C(C)[C@@H]1CCC[C@]2(C(=O)OC)CC[C@]3(C)[C@@H](CC[C@@H]4[C@@]5(C)CCCNC(C)(C)[C@@H]5CC[C@]43C)[C@@H]12 | 96.7% (inactive)
COc1cc2c(cc1OC)C(Sc1ccc(Cl)cc1)c1c(nc(N)c(C#N)c1N)O2 (centres undefined) | -25.1% (active)
COc1cc(/C=C/C(=O)C(=Cc2ccc(F)c(F)c2)C(=O)/C=C/c2ccc(O)c(OC)c2)ccc1O | 16.6% (inactive)
CC/C=C\CCC/C=C1/C(=O)C=C[C@@H]1C/C=C\CCCC(=O)O | 10.9% (inactive)
COc1ccc(-c2nc3sc4c(c3c(=O)[nH]2)CCCCCC4)cc1 | 29% (inactive)
N/C(=N\C(N)=N\c1nc2ccccc2s1)c1ccncc1 | 35.2% (inactive)
Cc1ccc(NC(=O)Nc2nc3ccccc3s2)cc1NC(=O)Nc1nc2ccccc2s1 | 106% (inactive)
CCN1C(=O)N(CC)C2C1NN=c1s/c(=C3\C(=O)N(CC(C)C)c4ccccc43)c(=O)n12 (centres undefined) | -43.8% (active)
Cc1ccc(C(=O)Nc2cccc(F)c2)cc1NC(=O)C1(c2ncnc3[nH]ccc23)CC1 | 64.7% (inactive)
Cc1ccccc1NC(=O)c1sc2nc3c(cc2c1N)CCCC3 | 11.8% (inactive)
O=S(=O)(NCCNc1nccc(-c2c(-c3ccc(F)c(O)c3)nc3occn23)n1)c1ccccc1 | 63.6% (inactive)
COc1cc(C(=O)c2cc(C)c3[nH]c4ccc(Cl)cc4c3c2C)cc(OC)c1OC | 0.383% (active)
CCOC(=O)C1C(=O)C(=O)N(C(C)C)C1C(=O)OCC (centres undefined) | 123% (inactive)
C=C1CCC2C(C)(CO)C(O)CCC2(C)C1C/C=C1/C(=O)OCC1O/C=C/c1ccccc1 (centres undefined) | 7.31% (active)
Nc1ccc2cc3ccc(N)cc3nc2c1 | 110% (inactive)
COc1c(Cl)ccc2c(-c3nc4cc(Cl)c(F)cc4s3)cc(=O)oc12 | -18.1% (active)
C[C@H]1C=C(C[C@@H](O)CC#CC#CCCCCC[C@@H](O)[C@H]2CCC(=O)O2)C(=O)O1 | 99.1% (inactive)
O=C(Nc1cccc(-n2ccc3c(NC(=O)c4ccccc4)nccc32)c1)c1cc(N2CCOCC2)cc(C(F)(F)F)c1 | -13.1% (active)
COC(=O)C[C@@H]1CC=CC(=O)/C1=C(O)/C=C/c1ccccc1 | -10.7% (active)
